Test results from the supplement of paper PMC11001985.
Values without a mark were called inactive.

The targets below were run with C#CCNC(=O)CCSSCCC(=O)NCCc1ccc(C=O)c(C=O)c1 (assay: lysine labeling ratio R10:1 (500 µM / 50 µM probe), SILAC-ABPP in living cells; higher = lower intrinsic lysine reactivity toward the probe, active = 2 or less). Settings: HeLa; probe concentrations 500 vs 50 µM.
Procedure, shortened: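 Living SILAC light and heavy HeLa cells in PBS at room temperature were treated with an alkyne-tagged, disulfide-linked lysine probe at 50 µM or 500 µM, with forward and reverse label swaps. The mixed lysates were clicked to biotin-azide, digested with trypsin, captured on neutravidin, released with DTT, alkylated and run by LC-MS/MS on a TIMS-TOF Pro. R for each lysine is the filtered median high-probe/low-probe MS1 peptide ratio, taken again as the median over forward and reverse replicates. Any value above 20 is set to 20.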

UniProt P02786, sequence (P02786 whole entry, looked up): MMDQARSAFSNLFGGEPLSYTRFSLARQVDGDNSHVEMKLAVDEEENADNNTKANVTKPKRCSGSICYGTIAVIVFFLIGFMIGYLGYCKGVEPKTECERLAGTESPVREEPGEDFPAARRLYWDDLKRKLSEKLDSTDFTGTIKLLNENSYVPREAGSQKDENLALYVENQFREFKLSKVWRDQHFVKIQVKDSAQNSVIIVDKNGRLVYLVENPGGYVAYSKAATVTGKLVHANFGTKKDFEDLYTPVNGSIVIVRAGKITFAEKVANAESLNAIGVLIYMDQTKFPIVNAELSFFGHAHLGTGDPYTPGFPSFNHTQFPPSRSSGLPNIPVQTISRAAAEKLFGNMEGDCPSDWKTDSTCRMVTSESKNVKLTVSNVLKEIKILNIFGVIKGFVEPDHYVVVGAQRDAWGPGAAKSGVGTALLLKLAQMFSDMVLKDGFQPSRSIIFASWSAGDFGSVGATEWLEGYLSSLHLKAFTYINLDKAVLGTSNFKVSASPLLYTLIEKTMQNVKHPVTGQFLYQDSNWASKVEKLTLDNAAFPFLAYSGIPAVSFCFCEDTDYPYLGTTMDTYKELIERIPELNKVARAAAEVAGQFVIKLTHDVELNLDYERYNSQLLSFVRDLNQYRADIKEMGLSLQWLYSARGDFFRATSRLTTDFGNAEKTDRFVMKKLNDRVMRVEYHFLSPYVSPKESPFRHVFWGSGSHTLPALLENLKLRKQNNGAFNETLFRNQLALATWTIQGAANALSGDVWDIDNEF
UniProt P19256, sequence (P19256 whole entry): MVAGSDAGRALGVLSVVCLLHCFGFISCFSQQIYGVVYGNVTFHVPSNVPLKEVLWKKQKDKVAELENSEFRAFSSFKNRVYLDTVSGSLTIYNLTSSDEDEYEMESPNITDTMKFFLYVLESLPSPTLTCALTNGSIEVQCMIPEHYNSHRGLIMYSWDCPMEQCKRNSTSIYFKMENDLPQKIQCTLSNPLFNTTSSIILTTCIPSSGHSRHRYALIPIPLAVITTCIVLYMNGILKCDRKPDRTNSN
UniProt Q15904, sequence (Q15904 whole entry): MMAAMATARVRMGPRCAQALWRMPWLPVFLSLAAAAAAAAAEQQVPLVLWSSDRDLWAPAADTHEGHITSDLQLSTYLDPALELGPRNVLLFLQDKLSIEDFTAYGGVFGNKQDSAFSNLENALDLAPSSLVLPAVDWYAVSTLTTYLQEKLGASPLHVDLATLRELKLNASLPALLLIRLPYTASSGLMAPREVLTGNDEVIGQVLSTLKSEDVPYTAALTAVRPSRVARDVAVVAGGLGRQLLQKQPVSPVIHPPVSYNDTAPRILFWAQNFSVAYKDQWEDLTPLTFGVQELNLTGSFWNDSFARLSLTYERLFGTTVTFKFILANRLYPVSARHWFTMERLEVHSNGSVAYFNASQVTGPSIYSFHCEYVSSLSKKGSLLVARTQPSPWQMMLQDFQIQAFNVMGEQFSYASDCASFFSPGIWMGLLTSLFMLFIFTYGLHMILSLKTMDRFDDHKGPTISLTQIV
UniProt P60660, sequence (P60660 whole entry): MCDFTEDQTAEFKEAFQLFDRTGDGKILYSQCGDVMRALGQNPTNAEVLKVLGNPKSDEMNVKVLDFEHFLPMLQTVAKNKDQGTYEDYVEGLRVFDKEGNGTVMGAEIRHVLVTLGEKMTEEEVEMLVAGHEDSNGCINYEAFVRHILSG
UniProt P04406, sequence (P04406 whole entry, looked up): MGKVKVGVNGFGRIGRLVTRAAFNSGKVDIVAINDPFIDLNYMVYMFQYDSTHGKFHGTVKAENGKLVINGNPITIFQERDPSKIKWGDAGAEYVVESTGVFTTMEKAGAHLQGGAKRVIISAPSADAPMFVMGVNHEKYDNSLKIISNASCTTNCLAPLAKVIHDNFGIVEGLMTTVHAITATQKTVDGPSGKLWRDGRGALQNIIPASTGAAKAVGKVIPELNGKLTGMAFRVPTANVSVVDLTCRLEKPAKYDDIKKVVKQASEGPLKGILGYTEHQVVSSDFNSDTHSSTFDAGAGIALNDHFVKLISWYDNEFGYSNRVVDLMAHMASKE
UniProt Q12913, sequence (Q12913 whole entry): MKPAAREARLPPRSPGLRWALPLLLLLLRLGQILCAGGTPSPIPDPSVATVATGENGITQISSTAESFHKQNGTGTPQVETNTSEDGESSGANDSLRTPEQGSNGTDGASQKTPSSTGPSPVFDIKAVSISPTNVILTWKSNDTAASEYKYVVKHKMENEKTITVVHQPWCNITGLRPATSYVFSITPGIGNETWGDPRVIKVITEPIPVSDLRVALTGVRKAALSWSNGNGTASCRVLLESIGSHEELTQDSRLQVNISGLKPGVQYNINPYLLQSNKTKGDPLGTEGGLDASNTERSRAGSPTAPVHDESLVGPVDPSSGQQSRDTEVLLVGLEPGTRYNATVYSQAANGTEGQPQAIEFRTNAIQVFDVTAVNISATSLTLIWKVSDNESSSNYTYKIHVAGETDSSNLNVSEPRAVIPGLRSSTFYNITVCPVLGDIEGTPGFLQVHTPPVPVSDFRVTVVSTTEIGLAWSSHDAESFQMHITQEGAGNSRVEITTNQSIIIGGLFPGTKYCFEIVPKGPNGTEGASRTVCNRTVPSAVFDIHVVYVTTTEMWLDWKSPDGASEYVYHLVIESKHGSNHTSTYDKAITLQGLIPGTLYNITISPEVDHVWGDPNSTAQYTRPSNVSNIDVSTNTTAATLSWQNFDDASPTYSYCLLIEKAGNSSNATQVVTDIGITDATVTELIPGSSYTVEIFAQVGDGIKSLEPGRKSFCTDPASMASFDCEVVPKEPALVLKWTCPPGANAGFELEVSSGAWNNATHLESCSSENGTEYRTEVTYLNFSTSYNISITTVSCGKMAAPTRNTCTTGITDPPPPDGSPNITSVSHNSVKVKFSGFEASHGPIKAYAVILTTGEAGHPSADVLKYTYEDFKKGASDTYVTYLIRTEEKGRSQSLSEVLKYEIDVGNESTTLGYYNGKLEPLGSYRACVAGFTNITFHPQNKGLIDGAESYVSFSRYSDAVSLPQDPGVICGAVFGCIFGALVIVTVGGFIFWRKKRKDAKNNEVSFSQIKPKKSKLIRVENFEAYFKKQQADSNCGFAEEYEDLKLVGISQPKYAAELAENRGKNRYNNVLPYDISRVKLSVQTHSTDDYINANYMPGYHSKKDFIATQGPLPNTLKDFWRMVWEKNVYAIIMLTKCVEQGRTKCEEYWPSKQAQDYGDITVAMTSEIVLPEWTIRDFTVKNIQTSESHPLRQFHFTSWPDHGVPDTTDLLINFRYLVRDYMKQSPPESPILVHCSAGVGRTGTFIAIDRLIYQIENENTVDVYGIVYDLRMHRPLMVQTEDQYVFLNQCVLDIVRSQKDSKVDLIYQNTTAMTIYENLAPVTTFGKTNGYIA
UniProt Q5T9A4, sequence (Q5T9A4 whole entry): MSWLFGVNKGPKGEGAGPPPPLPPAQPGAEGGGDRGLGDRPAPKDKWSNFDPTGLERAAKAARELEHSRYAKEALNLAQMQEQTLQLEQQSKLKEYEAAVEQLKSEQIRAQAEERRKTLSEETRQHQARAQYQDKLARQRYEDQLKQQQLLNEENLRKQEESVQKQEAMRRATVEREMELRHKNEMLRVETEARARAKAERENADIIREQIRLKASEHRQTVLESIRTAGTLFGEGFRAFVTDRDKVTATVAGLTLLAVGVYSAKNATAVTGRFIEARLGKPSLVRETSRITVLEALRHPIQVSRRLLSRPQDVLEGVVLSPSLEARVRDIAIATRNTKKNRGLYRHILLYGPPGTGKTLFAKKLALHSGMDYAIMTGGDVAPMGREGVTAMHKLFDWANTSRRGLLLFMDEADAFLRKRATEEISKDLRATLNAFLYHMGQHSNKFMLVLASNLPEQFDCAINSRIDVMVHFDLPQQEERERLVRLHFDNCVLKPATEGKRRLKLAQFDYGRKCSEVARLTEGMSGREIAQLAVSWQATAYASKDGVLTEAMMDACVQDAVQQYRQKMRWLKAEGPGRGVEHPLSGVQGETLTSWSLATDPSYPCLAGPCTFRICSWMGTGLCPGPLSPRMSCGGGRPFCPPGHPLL
UniProt P22087, sequence (P22087 whole entry): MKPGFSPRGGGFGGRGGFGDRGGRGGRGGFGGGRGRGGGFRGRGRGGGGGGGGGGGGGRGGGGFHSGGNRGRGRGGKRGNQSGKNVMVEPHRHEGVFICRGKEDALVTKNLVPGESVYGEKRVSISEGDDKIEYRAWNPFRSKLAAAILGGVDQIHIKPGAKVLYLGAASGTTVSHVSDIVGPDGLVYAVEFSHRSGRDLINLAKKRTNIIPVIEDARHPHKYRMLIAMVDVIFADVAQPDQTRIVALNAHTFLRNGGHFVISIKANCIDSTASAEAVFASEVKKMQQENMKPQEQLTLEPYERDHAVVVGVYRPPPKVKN
UniProt P23284, sequence (P23284 whole entry): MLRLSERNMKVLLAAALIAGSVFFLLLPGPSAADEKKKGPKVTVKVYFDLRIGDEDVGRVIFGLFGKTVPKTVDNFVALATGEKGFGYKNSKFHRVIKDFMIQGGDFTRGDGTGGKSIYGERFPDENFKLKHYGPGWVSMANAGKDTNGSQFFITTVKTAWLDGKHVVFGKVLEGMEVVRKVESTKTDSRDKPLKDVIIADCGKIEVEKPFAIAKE
UniProt P37802, sequence (P37802 whole entry): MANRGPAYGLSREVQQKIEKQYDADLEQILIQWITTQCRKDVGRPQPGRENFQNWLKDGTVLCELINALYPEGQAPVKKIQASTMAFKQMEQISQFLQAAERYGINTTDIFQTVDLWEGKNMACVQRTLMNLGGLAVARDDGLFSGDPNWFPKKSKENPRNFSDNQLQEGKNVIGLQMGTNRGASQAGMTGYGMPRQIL
UniProt P48060, sequence (P48060 whole entry): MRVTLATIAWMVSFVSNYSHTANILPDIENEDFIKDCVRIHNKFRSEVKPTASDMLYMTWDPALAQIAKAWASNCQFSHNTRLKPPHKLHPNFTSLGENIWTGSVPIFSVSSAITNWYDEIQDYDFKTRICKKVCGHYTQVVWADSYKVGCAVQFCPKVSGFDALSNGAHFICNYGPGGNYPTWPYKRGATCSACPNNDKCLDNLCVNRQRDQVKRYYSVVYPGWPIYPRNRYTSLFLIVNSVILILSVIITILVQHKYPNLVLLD

Row | Target | lysine labeling ratio R10:1
1 | UniProt P48060 (lysine site: K200) | 3.31
2 | EEF2 (lysine site: K42) (UniProt P13639) | 1.82 (active)
3 | PSMD1 (lysine site: K890) (UniProt Q99460) | 1.11 (active)
4 | CSPG4 (lysine site: K1711) (UniProt Q6UVK1) | 0.655 (active)
5 | PPIB (lysine site: K116) (UniProt P23284) | 6.61
6 | TFRC (lysine site: K665) (UniProt P02786) | 1.78 (active)
7 | ACTN1 (lysine site: K741) (UniProt P12814) | 1.15 (active)
8 | ITGAV (lysine site: K889) (UniProt P06756) | 1.08 (active)
9 | SHMT2 (lysine site: K409) (UniProt P34897) | 2.98
10 | LAMB1 (lysine site: K1579) (UniProt P07942) | 2.82
11 | TKT (lysine site: K538) (UniProt P29401) | 1.86 (active)
12 | TCP1 (lysine site: K126) (UniProt P17987) | 2.14
13 | PLXNA1 (lysine site: K1084) (UniProt Q9UIW2) | 2.49
14 | LNPEP (lysine site: K726) (UniProt Q9UIQ6) | 0.91 (active)
15 | UniProt Q8N441 (lysine site: K34) | 3.03
16 | EZR (lysine site: K143) (UniProt P15311) | 2.46
17 | PPT1 (lysine site: K174) (UniProt P50897) | 1.29 (active)
18 | GAPDH (lysine site: K5) (UniProt P04406) | 1.43 (active)
19 | IARS (lysine site: K903) (UniProt P41252) | 1.66 (active)
20 | UniProt P60660 (lysine site: K81) | 3.44

Row | Target | lysine labeling ratio R10:1
21 | FBL (lysine site: K84) (UniProt P22087) | 3.62
22 | PTPRJ (lysine site: K202) (UniProt Q12913) | 2.9
23 | ATP6AP1 (lysine site: K380) (UniProt Q15904) | 1.79 (active)
24 | CLU (lysine site: K222) (UniProt P10909) | 0.58 (active)
25 | UniProt P62249 (lysine site: K60) | 4.81
26 | DDX3X (lysine site: K66) (UniProt O00571) | 1.78 (active)
27 | UniProt P05787 (lysine site: K352) | 9.16
28 | ROBO1 (lysine site: K733) (UniProt Q9Y6N7) | 5.78
29 | TFRC (lysine site: K205) (UniProt P02786) | 2.81
30 | UniProt P09758 (lysine site: K84) | 5.29
31 | TGFBR3 (lysine site: K685) (UniProt Q03167) | 1.81 (active)
32 | RPL28 (lysine site: K19) (UniProt P46779) | 0.79 (active)
33 | ATAD3B (lysine site: K117) (UniProt Q5T9A4) | 1.26 (active)
34 | NPR3 (lysine site: K127) (UniProt P17342) | 4.43
35 | UniProt Q13275 (lysine site: K581) | 3.3
36 | CCT2 (lysine site: K284) (UniProt P78371) | 1.69 (active)
37 | DNAJA3 (lysine site: K391) (UniProt Q96EY1) | 1.5 (active)
38 | CD58 (lysine site: K167) (UniProt P19256) | 2.06
39 | TAGLN2 (lysine site: K156) (UniProt P37802) | 1.43 (active)
40 | PNN (lysine site: K157) (UniProt Q9H307) | 1.95 (active)
